Data from PubChem BioAssay (NCATS).
“And” between values parts separate entries of the source, which are not always exact repeats. Identical values can stand only once. Unmarked numbers belong to inactive results. Inconclusive results are not listed. A call without a number means that no potency is given here. Some structures have more than one record in an assay (separate samples or runs), and their calls can disagree. The source made the active and inactive calls. Unless noted, the call rests on the fitted dose curve; in most records, active means well fitted curve in the direction sought with a large enough effect; inconclusive means small, poorly fitted or top-dose-only effect, or another doubt; inactive means no such curve, though single readings can be large; an effect the other way counts as inactive or inconclusive.

Experiments:
[1] = qHTS of Trypanosoma Brucei Inhibitors: LOPAC Validation (AID 624147)
In short: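 Luminescent Kinase-Glo Plus end-point after 45 min room-temperature reaction of T. brucei pyruvate kinase started with 130 uM ADP (final). Buffer TEA 50 mM pH 7.2 with KCl, MgCl2, BSA, Tween-20; titration-based qHTS with fitted concentration-effect curves.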

[2] = molecular target: Glucagon-like peptide 1 receptor (Homo sapiens) (UniProt P43220); test: qHTS of GLP-1 Receptor Agonists: LOPAC Validation (AID 624148);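 further: higher luminescence signal means agonism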
In short: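 HEK293 cells stably co-expressing GLP-1R and a cAMP-responsive luciferase reporter, plated 12 hours before compound, then incubated 4-6 hr at 37 deg C. Luminescence read 12 min after detection reagent.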

[3] = qHTS of Nrf2 Activators: LOPAC Validation (AID 624149)
In short: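 Following overnight seeding in 5% FBS OPTI-MEM, AREc32_Fluc cells receive compounds for a 24 hr incubation at 37 deg C with 5% CO2. Steady-Glo is added, and after 30 min at RT luminescence is recorded.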

[4] = HTS Assay for Allosteric Antagonists of the Human D2 Dopamine Receptor: Hit Validation in HTRF (AID 624455); further: potency means the concentration at half of the fitted maximal effect;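 further: stable D1 dopamine receptor cell line scored for blocking the D1 response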
In short: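 Validation of hits used D1 receptor stably expressed in cells with HTRF detection of response inhibition; origin screen measured calcium flux following EC80 dopamine in a force-coupled, inducible Hek293 Trex D2 cell line.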

[5] = molecular target: Arylsulfatase A (Homo sapiens) (UniProt P15289); test: qHTS screen for enhancers of Arylsulfatase A (ASA1): LOPAC Validation Assay (AID 720538)
In short: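 Read-out: fluorescence at Ex=525/Em=598 nm after 1N NaOH final stop. Patient fibroblasts carrying ASA-I179S had 48h compound exposure, then 14h room-temperature pNCS hydrolysis (0.5mM final) in lysis buffer. Signal increase = enhanced activity.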

[6] = qHTS for compounds that reverse cellular toxicity of Amyloid beta (A-beta) peptide in yeast: LOPAC Validation Assay (AID 720559)
In short: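 OD600 growth readout after 48 hr at 30 C; A-beta-toxic yeast plus pinned compounds in medium. Normalization: DMSO = negative, equimolar FeCl3 + clioquinol = positive.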

[7] = qHTS for Activators of Parkin Expression: LOPAC Validation Assay (NLuc Reporter) (AID 720572)
In short: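 NLuc signal, read 10 min after reagent and following a prior FLuc read, is normalized to DMSO (0) and positive controls (100%). Cells: neuronal Parkin-promoter coincidence reporter line; compounds tested 7-point, 24 h, 37 C, 5% CO2.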

[8] = qHTS for Activators of Parkin Expression: LOPAC Validation Assay (FLuc Reporter) (AID 720573)
In short: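 FLuc luminescence read-out from a neuronal line expressing a Parkin-promoter-driven coincidence reporter. Cells treated 24 h at 37 C, 5% CO2 with compounds at 7 concentrations; signal increase normalized to DMSO and positive control.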

[9] = qHTS assay for environmental chemicals that activate the Aryl hydrocarbon Receptor (AhR) signaling pathway (AID 651777); settings: 1A2-DRE human hepatoma cells, luciferase, 24 h; activation: active compounds read high; further: nearly all actives have a fitted effect of over 15% in size; further: potency means the concentration at half of the fitted maximal effect
In short: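 Human hepatoma 1A2-DRE cells stably carrying a DRE/CYP1A2 promoter–luciferase reporter, 1,200 cells/well, exposed to compound 24 hr at 37 C. Luciferase read by One-Glo luminescence after 30 min at room temperature; increased signal marks AhR activation.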

[10] = molecular target: Peroxisome proliferator-activated receptor alpha (Homo sapiens) (UniProt Q07869); test: qHTS assay for small molecule agonists of the peroxisome proliferator-activated receptor alpha (PPARalpha) signaling pathway (AID 651778); settings: PathHunter PPARalpha complementation, chemiluminescence, 6 h; active compounds read high
In short: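 Enzyme-fragment complementation assay in which ligand-bound PPARalpha translocates and forms an active enzyme that generates chemiluminescence. Cells were plated overnight, exposed to compound for 6 hr at 37 C, and then given detection reagent for 60 min at room temperature.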

[11] = qHTS assay for small molecule agonists of the antioxidant response element (ARE) signaling pathway (AID 651741; active means well fitted activation curve with a large enough effect in the signal ratio; the % refers to the signal ratio; further: potency means the concentration at half of the fitted maximal effect)
In short: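 HepG2 ARE-bla reporter cells, 2,000/well; 5 h settle at 37 C/5% CO2; compound pin transfer (23 nL, DMSO); 16 h at 37 C; LiveBLAzer B/G FRET substrate, 2 h RT; fluorescence intensity read.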

[12] = qHTS assay for small molecule activators of the nuclear factor-kappa B (NF-kB) signaling pathway (AID 651749; active means well fitted activation curve with a large enough effect in the signal ratio; the % refers to the signal ratio; further: series mostly up to about 77 µM); settings: NF-kB-bla ME-180 cells, beta-lactamase FRET ratio, 16 h; active compounds read high
In short: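 NF-kB-bla ME-180 cells, 2,000/well; 23 nL compound or DMSO pinned; 16 hr, 37C/5% CO2; beta-lactamase FRET read-out.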

[13] = molecular target: Nuclear receptor ROR-gamma (Homo sapiens) (UniProt P51449); test: qHTS assay for small molecule antagonists of the retinoid-related orphan receptor gamma (ROR-gamma) signaling pathway (AID 651802); further: nearly all actives have a fitted effect of over 60% in size; further: potency means the concentration at half of the fitted maximal effect
In short: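 Doxycycline-induced reporter activity in engineered CHO cells (TET-inducible ROR, RORE-LUC) was measured by luminescence after 16hr compound exposure at 37C.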

[14] = qHTS assay for small molecule agonists of the antioxidant response element (ARE) signaling pathway measured by Nrf2-dependant transcriptional activity (AID 720636; active means well fitted curve in the direction sought with a large enough effect in the repeat runs; an effect the other way counts as inactive or inconclusive)
In short: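 ARE-luc HepG2 cells carrying an Nrf2-responsive luciferase reporter, in medium with 1% dialyzed FBS, exposed to compound for 16 hr at 37 C, 5% CO2. Luminescence read 30 min after ONE-Glo addition.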

[15] = qHTS assay for small molecule activators of the p53 signaling pathway (AID 651743; active means well fitted activation curve with a large enough effect in the signal ratio, not every such curve was filed as active; the % refers to the signal ratio; further: series mostly up to about 92 µM); settings: HCT-116 p53RE-bla, beta-lactamase FRET ratio, 16 h; activation: active compounds read high
In short: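 Reporter: beta-lactamase driven by p53 response elements, stably integrated in HCT-116 cells. Cells seeded at 4,000/well, 5 h preincubation, compound (DMSO) 16 h at 37 C; B/G FRET substrate 2 h RT; fluorescence intensity read.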

[16] = qHTS assay for small molecule disruptors of the mitochondrial membrane potential - 1 hr assay (AID 651754; calls by dose curve; further: nearly all actives have a fitted effect of over 35% in size)
In short: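 In this qHTS format, a 1 hr compound treatment of HepG2 cells precedes Mito-MPS staining, and membrane potential is judged from aggregate (red) against monomer (green) fluorescence intensity.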

[17] = qHTS assay for small molecule disruptors of the mitochondrial membrane potential - 5 hr assay (AID 651755; calls by dose curve; further: nearly all actives have a fitted effect of over 40% in size; further: potency means the concentration at half of the fitted maximal effect)
In short: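 Read-out: ratiometric Mito-MPS fluorescence, green monomer (ex 490/em 535) vs red mitochondrial aggregate (ex 540/em 590). HepG2 cells treated 5 hr at 37C before 30 min dye loading.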

[18] = qHTS assay to identify small molecules that stimulate interleukin-8 (IL-8) secretion (AID 651758; active means well fitted activation curve with a large enough effect in the signal ratio; the % refers to the signal ratio)
In short: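 Compounds are added to THP-1 cells (2000 per well) and left 16 hrs at 37 C. A labeled anti-IL-8 antibody pair is then added, and IL-8 secretion is measured by time-resolved FRET after 1-3 hrs at room temperature.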

Sequence of Peroxisome proliferator-activated receptor alpha (Homo sapiens) (Q07869 whole entry, looked up, the tested form may be a part): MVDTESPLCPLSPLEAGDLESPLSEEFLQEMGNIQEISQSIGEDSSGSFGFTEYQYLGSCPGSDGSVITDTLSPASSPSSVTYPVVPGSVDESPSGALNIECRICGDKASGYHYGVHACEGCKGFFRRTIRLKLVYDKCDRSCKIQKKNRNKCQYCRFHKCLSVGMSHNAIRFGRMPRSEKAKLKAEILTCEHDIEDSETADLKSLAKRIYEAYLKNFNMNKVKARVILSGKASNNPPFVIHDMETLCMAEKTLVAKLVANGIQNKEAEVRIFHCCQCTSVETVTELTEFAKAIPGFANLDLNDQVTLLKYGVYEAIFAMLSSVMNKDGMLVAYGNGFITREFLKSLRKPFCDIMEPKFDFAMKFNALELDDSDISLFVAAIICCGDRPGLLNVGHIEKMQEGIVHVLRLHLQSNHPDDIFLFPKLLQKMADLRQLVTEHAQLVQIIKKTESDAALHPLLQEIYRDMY
Sequence of Arylsulfatase A (Homo sapiens) (P15289 whole entry, looked up): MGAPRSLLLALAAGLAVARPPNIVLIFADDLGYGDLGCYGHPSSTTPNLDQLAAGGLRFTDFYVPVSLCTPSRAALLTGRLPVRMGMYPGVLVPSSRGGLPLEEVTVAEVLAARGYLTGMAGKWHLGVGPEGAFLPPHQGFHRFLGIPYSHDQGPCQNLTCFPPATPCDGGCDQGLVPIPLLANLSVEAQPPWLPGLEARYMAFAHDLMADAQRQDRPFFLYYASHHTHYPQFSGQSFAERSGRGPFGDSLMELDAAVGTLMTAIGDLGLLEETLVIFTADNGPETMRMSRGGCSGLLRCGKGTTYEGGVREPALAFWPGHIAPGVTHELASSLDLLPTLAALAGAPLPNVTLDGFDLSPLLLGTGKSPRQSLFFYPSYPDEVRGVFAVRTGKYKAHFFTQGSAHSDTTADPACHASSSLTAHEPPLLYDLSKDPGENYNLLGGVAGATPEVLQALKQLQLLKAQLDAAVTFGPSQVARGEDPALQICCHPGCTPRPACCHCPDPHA
Sequence of Glucagon-like peptide 1 receptor (Homo sapiens) (P43220 whole entry, looked up): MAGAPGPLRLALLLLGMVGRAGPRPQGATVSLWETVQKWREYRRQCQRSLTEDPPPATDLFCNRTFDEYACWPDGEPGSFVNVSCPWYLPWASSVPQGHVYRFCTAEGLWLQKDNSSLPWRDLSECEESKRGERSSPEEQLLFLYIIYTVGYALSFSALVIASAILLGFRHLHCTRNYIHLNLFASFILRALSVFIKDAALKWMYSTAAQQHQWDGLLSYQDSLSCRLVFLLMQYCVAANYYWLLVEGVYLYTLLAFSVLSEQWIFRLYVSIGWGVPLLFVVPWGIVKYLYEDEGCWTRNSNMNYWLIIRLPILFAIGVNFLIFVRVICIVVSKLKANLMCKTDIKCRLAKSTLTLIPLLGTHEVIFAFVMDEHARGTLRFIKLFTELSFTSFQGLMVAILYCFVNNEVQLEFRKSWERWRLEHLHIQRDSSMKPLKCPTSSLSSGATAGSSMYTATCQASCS
Sequence of Nuclear receptor ROR-gamma (Homo sapiens) (P51449 whole entry, looked up): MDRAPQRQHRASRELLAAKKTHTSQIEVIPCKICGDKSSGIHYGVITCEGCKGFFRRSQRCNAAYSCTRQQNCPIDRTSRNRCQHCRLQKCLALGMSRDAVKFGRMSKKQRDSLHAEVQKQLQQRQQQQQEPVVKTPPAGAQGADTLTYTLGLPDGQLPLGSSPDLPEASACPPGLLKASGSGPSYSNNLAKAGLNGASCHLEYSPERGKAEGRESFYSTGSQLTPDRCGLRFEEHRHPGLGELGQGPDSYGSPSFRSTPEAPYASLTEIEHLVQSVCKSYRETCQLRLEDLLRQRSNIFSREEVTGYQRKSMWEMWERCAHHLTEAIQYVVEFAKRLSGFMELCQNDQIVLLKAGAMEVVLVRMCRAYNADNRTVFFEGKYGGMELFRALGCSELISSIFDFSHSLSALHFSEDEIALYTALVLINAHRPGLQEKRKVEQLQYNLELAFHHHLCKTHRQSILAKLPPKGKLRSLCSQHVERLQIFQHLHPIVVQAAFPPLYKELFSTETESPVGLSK

For NNC(=O)c1ccc(O)cc1, the Potency [1] was “inactive”, the outcome [2] was “inactive” and the Potency [3] was “inactive”. For the same compound, the Potency [4] was “inactive”, the Potency [5] was “inactive” and the outcome [6] was “inactive”. For the same compound, the Potency [7] was “inactive” and the outcome [8] was “inactive”.
In the case of CC(=O)c1c(O)c(C)c(O)c(Cc2c(O)c3c(c(C(=O)/C=C/c4ccccc4)c2O)OC(C)(C)C=C3)c1O, the Potency [1] is reported as “inactive”, the outcome [2] is reported as “inactive” and the Potency [3] is reported as “inactive”. The Potency [4] was “inactive”, the Potency [5] was “inactive” and the outcome [6] was “inactive”. For the same compound, the Potency [7] was “inactive” and the outcome [8] was “inactive”.
For CCCN(CCC)[C@H]1CCc2c(F)ccc(O)c2C1, the Potency [1] was “inactive”, the outcome [2] was “inactive” and the Potency [3] was “inactive”. The Potency [4] was 7.31 µM (active), the outcome [6] was “inactive” and the Potency [7] was “inactive”. The outcome [8] was “inactive”.
C[CH2][Hg][S]c1ccccc1C(=O)O gave an activation [9] of -11.2% and a max response [10] of -9.74%.
For CCCN(CCC)[C@@H]1CCc2cccc(O)c2C1, the Potency [1] was “inactive”, the outcome [2] was “inactive” and the Potency [3] was “inactive”. The Potency [5] was “inactive”, the outcome [6] was “inactive” and the Potency [7] was “inactive”. The outcome [8] was “inactive”.
For COc1ccc2[nH]cc(CCN)c2c1, the Potency [1] was “inactive”, the outcome [2] was “inactive” and the Potency [3] was “inactive”. The Potency [5] was “inactive”, the outcome [6] was “inactive” and the Potency [7] was “inactive”. For the same compound, the outcome [8] was “inactive”.
In the case of O=[N+]([O-])c1ccc(F)c([N+](=O)[O-])c1, the Potency [11] is reported as 42.2 µM (active), the activation [12] is reported as -0.0445% and the activation [9] is reported as 0.408%. For the same compound, the max response [10] was -10.2%, the Potency [13] was 33.5 µM (active) and the Potency [14] was “inactive”.
With C[N+]1(C)CCOC(O)(c2ccc(-c3ccc(C4(O)C[N+](C)(C)CCO4)cc3)cc2)C1 (configuration not stated) the Potency [1] was “inactive”, the outcome [2] was “inactive” and the Potency [3] was “inactive”. The Potency [4] was “inactive”, the Potency [5] was “inactive” and the outcome [6] was “inactive”. For the same compound, the Potency [7] was “inactive” and the outcome [8] was “inactive”.
With c1ccc2c(N3CCNCC3)cccc2c1 the Potency [1] was “inactive”, the outcome [2] was “inactive” and the Potency [3] was “inactive”. The Potency [4] was “inactive”, the Potency [5] was “inactive” and the outcome [6] was “inactive”. The Potency [7] was “inactive” and the outcome [8] was “inactive”.
For NC(N)=NOCC[C@H](N)C(=O)O, the Potency [1] was “inactive”, the outcome [2] was “inactive” and the Potency [3] was “inactive”. The Potency [4] was “inactive”, the Potency [5] was “inactive” and the outcome [6] was “inactive”. For the same compound, the Potency [7] was “inactive” and the outcome [8] was “inactive”.
In the case of CC[C@H](C)[C@H]1O[C@]2(C=C[C@@H]1C)C[C@@H]1C[C@@H](C/C=C(\C)[C@@H](O[C@H]3C[C@H](OC)[C@@H](O[C@H]4C[C@H](OC)[C@@H](O)[C@H](C)O4)[C@H](C)O3)[C@@H](C)/C=C/C=C3\CO[C@@H]4[C@H](O)C(C)=C[C@@H](C(=O)O1)[C@]34O)O2, the activation [9] is reported as -12.2%, the max response [10] is reported as 7.18% and the Potency [14] is reported as “inactive”.
For COC1=CC(=O)O[C@@H](/C=C/c2ccccc2)C1, the Potency [11] was 5.31 µM (active), the activation [15] was -5.52% and the activation [12] was -0.734%. The Potency [16] was “inactive”, the Potency [17] was “inactive” and the activation [9] was 1.75%. For the same compound, the max response [10] was -0.906%, the Potency [13] was “inactive” and the Potency [14] was “inactive”.
In the case of Cc1[nH]c2ccc(O)cc2c1CCN, the Potency [1] is reported as “inactive”, the outcome [2] is reported as “inactive” and the Potency [3] is reported as “inactive”. For the same compound, the Potency [4] was “inactive”, the Potency [5] was “inactive” and the outcome [6] was “inactive”. For the same compound, the Potency [7] was “inactive” and the outcome [8] was “inactive”.
In the case of N#C/C(=C/c1ccc(O)c(O)c1)C(N)=S, the Potency [1] is reported as “inactive”, the outcome [2] is reported as “inactive” and the Potency [3] is reported as “inactive”. For the same compound, the Potency [4] was “inactive”, the Potency [5] was “inactive” and the outcome [6] was “inactive”. For the same compound, the Potency [7] was “inactive” and the outcome [8] was “inactive”.
In the case of CCOP(=O)(OCC)O/C(=C/Cl)c1ccc(Cl)cc1Cl, the Potency [11] is reported as 30.6 µM (active), the activation [15] is reported as -2.13% and -0.49% and the activation [12] is reported as -2.44% and -1.58%. The Potency [9] was 50.1 µM (active), the activation [9] was 3.76% and the max response [10] was -3.2% and -2.2%. The Potency [14] was “inactive”.
For COc1ccc2c(c1OC)C(=O)OC2C1c2cc3c(cc2CCN1C)OCO3 (configuration not stated), the Potency [11] was “inactive”, the activation [15] was -5.72% and the Potency [16] was “inactive”. For the same compound, the Potency [17] was “inactive”, the Potency [18] was “inactive” and the activation [9] was 0.0911%. For the same compound, the max response [10] was -0.464%, the Potency [13] was “inactive” and the Potency [14] was “inactive”.
For CC(C)Nc1ccc(Nc2ccccc2)cc1, the Potency [11] was 47.3 µM (active), the Potency [17] was 59.6 µM (active) and the max response [10] was -3.2%.
In the case of COCC(C)N(C(=O)CCl)c1c(C)csc1C (configuration not stated), the Potency [11] is reported as 15.4 µM (active), the activation [15] is reported as -0.528% and the activation [12] is reported as -2.83%. The activation [9] was -1.87% and the max response [10] was -3.83%.
With O=C1C[C@@H]2OCC=C3CN4CC[C@]56c7ccccc7N1[C@H]5[C@H]2[C@H]3C[C@H]46 the Potency [11] was “inactive”, the activation [15] was -1.99% and the activation [12] was -1.87%. For the same compound, the activation [9] was 0.363%, the max response [10] was -1.11% and the Potency [14] was “inactive”.
